The nature of assay [1]: CLD_ACTIN_24hr: CellzDirect (CLD) Gene Expression Assay for Baseline Control (Actin) at 24 hours (AID 2283670). The procedure, abridged:
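Primary human hepatocytes dosed over multiple concentrations with 0.2% DMSO vehicle; actin mRNA measured at 24 h by qNPA chemiluminescence. Background control endpoint, fitted as gain of signal versus DMSO.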

Read-out in assay [2]: xenobiotic metabolism (CYP1A1), CYP1A1 (gene 1543)
The experiment in a line: CLD_CYP1A1_24hr: CellzDirect (CLD) Gene Expression Assay for xenobiotic metabolism (CYP1A1) at 24 hours (AID 2283673). The procedure, abridged: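 Primary human hepatocytes dosed daily with fresh solutions in 0.2% DMSO vehicle. mRNA measured at 24 h by quantitative nuclease protection assay with chemiluminescence; gain-of-signal fit versus DMSO, with morphology-based cytotoxicity flags.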

Read-out in assay [3]: ABC Transporter (ABCB11), ABCB11 (gene 8647)
The experiment in a line: CLD_ABCB11_6hr: CellzDirect (CLD) Gene Expression Assay for ABC Transporter (ABCB11) at 6 hours (AID 2283675).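 Also: hits raise ABCB11 mRNA level so AC50 marks induction.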 The procedure, abridged: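 Human primary hepatocytes (two donor preparations) given fresh chemical daily at multiple concentrations, vehicle 0.2% DMSO. ABCB11 mRNA induction measured 6 h after dosing by qNPA chemiluminescence versus DMSO; cytotoxicity annotated from morphology.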

The nature of assay [4]: CLD_ACTIN_6hr: CellzDirect (CLD) Gene Expression Assay for Baseline Control (Actin) at 6 hours (AID 2283676).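 Also: active means increased actin mRNA relative to DMSO vehicle.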 The procedure, abridged:
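Primary human hepatocytes dosed with fresh chemical solutions (vehicle 0.2% DMSO), harvested at 6 h. Actin mRNA quantified by quantitative nuclease protection assay with chemiluminescent read-out, as background control relative to DMSO.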

Read-out in assay [5]: Cytochrome P450 2C19 (Homo sapiens) (UniProt P33261)
Description: CLD_CYP2C19_6hr: CellzDirect (CLD) Gene Expression Assay for xenobiotic metabolism (CYP2C19) at 6 hours (AID 2283678). A digest of the protocol:
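Primary human hepatocytes from two donor preparations were dosed daily, with 0.2% DMSO as vehicle, and harvested 6 h after dosing. CYP2C19 mRNA induction was measured by qNPA chemiluminescence and fitted as gain of signal against DMSO.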

Assay [6] in a line: CCTE_Padilla_ZF_144hpf_TERATOSCORE: (Legacy) CCTE's 144 Hour Post-fertilization zebrafish Assay Teratoscore, Padilla Lab (AID 2283679; active = hit-call score of the fitted dose curve at least 0.9, where 1 is the maximum; inactive = score below 0.9;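 as to AC50: zebrafish embryos with chorions exposed by immersion from 6-8 hpf to 5 dpf with daily renewal; teratogenicity score from eye scoring of death hatching and malformations at 144 hpf; higher score means more developmental defects relative to DMSO baseline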). A digest of the protocol: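 Larvae scored by eye at 144 hpf for death, hatching and malformations after a day in clean Hanks'. Before that, daily-renewed exposure at 80 uM (0.4% DMSO, 26C) from roughly 6-8 hpf through 5 dpf, 4 embryos per chemical.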

Read-out in assay [7]: Glyceraldehyde-3-phosphate dehydrogenase (Homo sapiens) (UniProt P04406)
Description: CLD_GAPDH_6hr: CellzDirect (CLD) Gene Expression Assay for Baseline Control (Glyceraldehyde 3-phosphate dehydrogenase) at 6 hours (AID 2283681).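 Also: active means increased signal relative to DMSO vehicle.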 The procedure, abridged:
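Primary human hepatocytes from two donor preparations, dosed at multiple concentrations with 0.2% DMSO vehicle; GAPDH mRNA measured 6 h after dosing by chemiluminescent quantitative nuclease protection assay (qNPA) on denatured lysates. Serves as background control; cytotoxicity annotated by morphology.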

Read-out in assay [8]: ABC Transporter (ABCB1), ABCB1 (gene 5243)
The experiment in a line: CLD_ABCB1_24hr: CellzDirect (CLD) Gene Expression Assay for ABC Transporter (ABCB1) at 24 hours (AID 2283684). A digest of the protocol:
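Primary human hepatocytes, two donor preparations, dosed daily with fresh solutions; vehicle 0.2% DMSO; harvested at 24 h. ABCB1 mRNA measured by quantitative nuclease protection assay (chemiluminescence); morphology-based cytotoxicity annotated.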

Read-out in assay [9]: Cytochrome P450 (CYP24A1_1), CYP24A1 (gene 1591)
Description: LTEA_HepaRG_CYP24A1_1: Life Technologies and Expression Analysis (LTEA) Assay for Cytochrome P450 (CYP24A1_1) using HepaRG (AID 2283671; active = hit-call score of the fitted dose curve at least 0.9, where 1 is the maximum; inactive = score below 0.9). The settings on record: mRNA level, 48 h; actives raise or lower the signal. The procedure, abridged:
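HepaRG, 48 h exposure, 8-pt half-log series from 100 uM in 0.5% DMSO, duplicates. Readout: TaqMan qRT-PCR of CYP24A1 mRNA, housekeeping-normalized (ACTB/GAPDH/POLR2A). Bidirectional curve fit vs DMSO baseline.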

Read-out in assay [10]: ABC Transporter (ABCB11), ABCB11 (gene 8647)
The experiment in a line: CLD_ABCB11_24hr: CellzDirect (CLD) Gene Expression Assay for ABC Transporter (ABCB11) at 24 hours (AID 2283674; active = hit-call score of the fitted dose curve at least 0.9, where 1 is the maximum; inactive = score below 0.9). The procedure, abridged: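 Primary human hepatocytes were dosed daily for two days, with 0.2% DMSO vehicle. ABCB11 mRNA induction was measured at 24 hours by quantitative nuclease protection assay with chemiluminescence. Gain of signal was fitted relative to DMSO.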

Read-out in assay [11]: Cytochrome P450 2B6 (Homo sapiens) (UniProt P20813)
Description: CLD_CYP2B6_6hr: CellzDirect (CLD) Gene Expression Assay for xenobiotic metabolism (CYP2B6) at 6 hours (AID 2283677).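 Also: actives raise CYP2B6 transcript above DMSO baseline so AC50 marks an inducer.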 A digest of the protocol:
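Primary human hepatocytes dosed with chemicals at multiple concentrations, vehicle 0.2% DMSO; CYP2B6 mRNA induction measured 6 h after dosing by quantitative nuclease protection assay with chemiluminescence, gain of signal fitted relative to DMSO.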

Read-out in assay [12]: Cytochrome P450 2C19 (Homo sapiens) (UniProt P33261)
Description: CLD_CYP2C19_24hr: CellzDirect (CLD) Gene Expression Assay for xenobiotic metabolism (CYP2C19) at 24 hours (AID 2283687).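 Also: activity means mRNA induction above DMSO vehicle baseline.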 A digest of the protocol:
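Primary human hepatocytes (two donor preparations) dosed daily with fresh test chemical in 0.2% DMSO vehicle; CYP2C19 mRNA induction measured at 24 h by quantitative nuclease protection assay with chemiluminescence, fitted for gain of signal versus DMSO.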

Read-out in assay [13]: glucuronosyltransferase (UGT1A1), UGT1A1 (gene 54658)
Description: CLD_UGT1A1_6hr: CellzDirect (CLD) Gene Expression Assay for glucuronosyltransferase (UGT1A1) at 6 hours (AID 2283672). A digest of the protocol:
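Primary human hepatocytes from two donor preparations, dosed with fresh solutions in 0.2% DMSO, harvested at 6 h. UGT1A1 mRNA measured by qNPA chemiluminescence; induction fitted upward versus DMSO.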

Read-out in assay [14]: Broad substrate specificity ATP-binding cassette transporter ABCG2 (Homo sapiens) (UniProt Q9UNQ0)
Description: CLD_ABCG2_24hr: CellzDirect (CLD) Gene Expression Assay for ABC Transporter (ABCG2) at 24 hours (AID 2283685). A digest of the protocol:
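Primary human hepatocytes were dosed daily with ToxCast chemicals at multiple concentrations (vehicle 0.2% DMSO). ABCG2 mRNA was measured at 24 h by qNPA chemiluminescence; induction was scored as gain of signal versus DMSO.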

Read-out in assay [15]: Cytochrome P450 3A4 (Homo sapiens) (UniProt P08684)
The experiment in a line: CLD_CYP3A4_24hr: CellzDirect (CLD) Gene Expression Assay for xenobiotic metabolism (CYP3A4) at 24 hours (AID 2283689). The procedure, abridged:
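Primary human hepatocytes from two donors dosed daily with fresh compound for two days, 0.2% DMSO vehicle. CYP3A4 mRNA at 24 hr by qNPA chemiluminescence; gain-of-signal fit versus DMSO, cytotoxicity flagged by morphology.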

Read-out in assay [16]: xenobiotic metabolism (CYP1A2), CYP1A2 (gene 1544)
The experiment in a line: CLD_CYP1A2_24hr: CellzDirect (CLD) Gene Expression Assay for xenobiotic metabolism (CYP1A2) at 24 hours (AID 2283683). The procedure, abridged:
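Primary human hepatocytes from two donor preparations dosed daily with multiple concentrations of chemical, 0.2% DMSO vehicle. CYP1A2 mRNA at 24 h quantified by qNPA chemiluminescence; gain of signal analyzed relative to DMSO. Cytotoxicity flagged by phase-contrast morphology.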

Read-out in assay [17]: Cytochrome P450 3A4 (Homo sapiens) (UniProt P08684)
The experiment in a line: CLD_CYP3A4_6hr: CellzDirect (CLD) Gene Expression Assay for xenobiotic metabolism (CYP3A4) at 6 hours (AID 2283680). The procedure, abridged: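 Primary human hepatocytes (two donor preparations) dosed; CYP3A4 mRNA harvested at 6 h and quantified by qNPA chemiluminescence. Gain of signal fitted against 0.2% DMSO vehicle; cytotoxicity flagged by phase-contrast morphology.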

Read-out in assay [18]: Cytochrome P450 2B6 (Homo sapiens) (UniProt P20813)
Description: CLD_CYP2B6_24hr: CellzDirect (CLD) Gene Expression Assay for xenobiotic metabolism (CYP2B6) at 24 hours (AID 2283686). A digest of the protocol: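 Primary human hepatocytes dosed daily for two days with fresh solutions, harvested at 24 hours; mRNA induction quantified by qNPA chemiluminescence, gain of signal vs 0.2% DMSO vehicle. Cytotoxicity annotated from phase-contrast morphology.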

The structures appear in SMILES notation. Records with an inconclusive call do not appear. The source made the active and inactive calls. The calls were made as follows, unless noted: active = hit-call score of the fitted dose curve at least 0.9, where 1 is the maximum; inconclusive = response in the unintended direction; inactive = score below 0.9.

Broadly, the AC50 is the concentration at which the activity in the assay is half-maximal.

Chain of Glyceraldehyde-3-phosphate dehydrogenase (Homo sapiens) (P04406 whole entry, looked up): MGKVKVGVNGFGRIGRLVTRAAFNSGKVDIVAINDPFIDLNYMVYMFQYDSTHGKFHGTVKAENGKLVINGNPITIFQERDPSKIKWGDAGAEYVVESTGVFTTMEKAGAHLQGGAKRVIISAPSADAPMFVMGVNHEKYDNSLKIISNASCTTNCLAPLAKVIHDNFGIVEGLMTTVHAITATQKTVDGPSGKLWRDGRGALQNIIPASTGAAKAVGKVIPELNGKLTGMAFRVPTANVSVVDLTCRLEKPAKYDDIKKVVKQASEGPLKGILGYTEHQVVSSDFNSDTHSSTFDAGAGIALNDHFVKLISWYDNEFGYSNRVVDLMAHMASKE
Chain of Cytochrome P450 2C19 (Homo sapiens) (P33261 whole entry, looked up): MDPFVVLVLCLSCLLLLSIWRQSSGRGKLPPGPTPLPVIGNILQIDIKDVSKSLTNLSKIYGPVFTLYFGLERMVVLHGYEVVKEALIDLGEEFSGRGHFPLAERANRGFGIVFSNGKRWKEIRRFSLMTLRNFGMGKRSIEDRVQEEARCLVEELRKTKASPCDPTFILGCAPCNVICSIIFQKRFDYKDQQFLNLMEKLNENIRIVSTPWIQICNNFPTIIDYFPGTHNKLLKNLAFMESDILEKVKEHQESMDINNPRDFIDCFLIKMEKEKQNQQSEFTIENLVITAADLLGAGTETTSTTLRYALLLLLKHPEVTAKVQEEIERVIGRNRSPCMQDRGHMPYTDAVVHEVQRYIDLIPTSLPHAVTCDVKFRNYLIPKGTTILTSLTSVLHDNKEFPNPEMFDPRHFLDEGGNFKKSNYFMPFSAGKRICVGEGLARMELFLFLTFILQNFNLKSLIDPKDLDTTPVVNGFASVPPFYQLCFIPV
Chain of Cytochrome P450 3A4 (Homo sapiens) (P08684 whole entry, looked up): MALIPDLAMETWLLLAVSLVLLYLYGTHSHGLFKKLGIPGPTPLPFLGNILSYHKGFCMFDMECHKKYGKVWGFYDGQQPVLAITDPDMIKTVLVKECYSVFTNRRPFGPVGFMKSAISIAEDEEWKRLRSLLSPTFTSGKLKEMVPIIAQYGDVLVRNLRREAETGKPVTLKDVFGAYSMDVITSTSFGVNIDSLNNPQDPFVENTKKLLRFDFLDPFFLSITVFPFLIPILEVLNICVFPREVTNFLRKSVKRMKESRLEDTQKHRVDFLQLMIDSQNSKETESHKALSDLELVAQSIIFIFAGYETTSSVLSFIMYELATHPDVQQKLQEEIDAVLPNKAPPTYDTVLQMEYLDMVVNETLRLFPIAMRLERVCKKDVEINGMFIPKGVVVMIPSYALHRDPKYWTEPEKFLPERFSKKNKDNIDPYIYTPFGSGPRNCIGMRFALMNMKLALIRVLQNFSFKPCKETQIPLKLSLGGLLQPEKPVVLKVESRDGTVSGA
Chain of Broad substrate specificity ATP-binding cassette transporter ABCG2 (Homo sapiens) (Q9UNQ0 whole entry, looked up): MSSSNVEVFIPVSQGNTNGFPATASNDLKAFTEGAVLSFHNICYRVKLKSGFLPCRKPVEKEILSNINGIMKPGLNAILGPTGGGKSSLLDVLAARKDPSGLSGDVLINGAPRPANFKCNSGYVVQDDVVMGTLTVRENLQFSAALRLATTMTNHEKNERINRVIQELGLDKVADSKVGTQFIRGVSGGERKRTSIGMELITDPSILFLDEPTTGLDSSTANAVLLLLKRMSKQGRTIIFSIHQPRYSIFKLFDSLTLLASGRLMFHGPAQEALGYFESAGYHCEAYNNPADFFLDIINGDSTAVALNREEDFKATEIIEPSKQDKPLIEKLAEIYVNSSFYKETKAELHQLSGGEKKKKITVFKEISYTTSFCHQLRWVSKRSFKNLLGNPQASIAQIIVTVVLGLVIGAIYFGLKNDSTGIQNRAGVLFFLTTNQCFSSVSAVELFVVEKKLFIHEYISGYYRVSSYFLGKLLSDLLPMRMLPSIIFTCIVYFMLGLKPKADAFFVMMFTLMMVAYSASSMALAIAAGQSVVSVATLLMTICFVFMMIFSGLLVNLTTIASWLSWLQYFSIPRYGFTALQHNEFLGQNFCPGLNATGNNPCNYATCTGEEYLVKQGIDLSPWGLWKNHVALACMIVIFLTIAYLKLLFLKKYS

As to `CC(Oc1cccc(Cl)c1)C(=O)O` (centres undefined), the result in assay [1], in [2], in assay [3], in [4], in assay [5] and in assay [6] was inactive. In addition, the compound was called inactive in assay [7] and in assay [8].

Consider `CC1(C(=O)Nc2ccc(O)c(Cl)c2Cl)CCCCC1`, for which the result in assay [1], in assay [9], in assay [10], in [3], in assay [11] and in [5] was inactive. Further, the compound was classed as inactive in [7] and in assay [12]. The AC50 in [6] was 10.1 µM (active).

With `CCCCN(CC)c1c([N+](=O)[O-])cc(C(F)(F)F)cc1[N+](=O)[O-]`, the result in assay [9], in assay [13], in [4] and in assay [7] was inactive. Also, the half-maximal activity concentration (AC50) in [11] is 2.13 µM (active); in assay [6] it was 5.08 µM (active).

Take `CCCSP(=O)(OCC)Oc1ccc(Br)cc1Cl` (centres undefined): the concentration at half-maximal activity (AC50) in assay [11] was 3.75 µM (active); in assay [6], 8.79 µM (active); in [15], 20 µM (active). Besides, the compound was classed as inactive in assay [8], in [14] and in assay [12].

`C#CCC1=C(C)C(OC(=O)C2C(C=C(C)C)C2(C)C)CC1=O` (centres undefined): the outcome in [13], in assay [3], in assay [4], in [7] and in assay [14] was inactive. For the same compound, the figures for the half-maximal activity concentration (AC50) in [11], in [6] and in [16] were 1.08 µM (active), 2.76 µM (active) and 20 µM (active), respectively.

Turning to `CC(=NC#N)N(C)Cc1ccc(Cl)nc1`, the compound was called inactive in assay [10], in assay [4], in assay [11], in [5], in assay [6] and in assay [17]. In addition, the compound was called inactive in [7], in assay [14], in assay [18] and in [12].

As for `CSc1nc(NC(C)C)nc(NC(C)C)n1`, the outcome in assay [9], in [13], in [5], in assay [7] and in assay [12] was inactive. Also, the concentration at half-maximal activity (AC50) in assay [11] was 4.01 µM (active); in [6], 132 µM (active); in [18], 2.99 µM (active); in assay [15], 3.97 µM (active).

Regarding `CCCCOC(=O)c1ccccc1C(=O)O`, the call in assay [13], in assay [10], in assay [3], in assay [11], in assay [5] and in assay [6] was inactive. Further, the outcome in assay [7], in [16], in [14] and in [12] was inactive.

In the case of `CCc1cccc(C)c1N(C(=O)CCl)C(C)COC` (centres undefined), the call in assay [1], in assay [4], in assay [7] and in assay [12] was inactive. Further, the AC50 in assay [11] was 0.596 µM (active); in [6], 50.9 µM (active).

With `CNc1cnn(-c2cccc(C(F)(F)F)c2)c(=O)c1Cl`, the AC50 was 5.85 µM (active) in [2], 8.33 µM (active) in assay [11] and 6.64 µM (active) in assay [18]. For the same compound, the compound was called inactive in [3], in assay [4], in assay [5] and in assay [6].

The values are drawn from PubChem BioAssay (EPA / NIEHS).
